# Source: PubChem BioAssay AID1053133 (Broad Institute, 2014)
# About 10 (0.01%) of roughly 89,000 compounds were called active. Inconclusive results (about 10%) are left out. Rule as the data show it: active = activity change below about -37% (passing the limit was not always enough); inconclusive = no clear call, values can overlap the other calls; tested in A549 cells. These entries were drawn from the full list.
# Assay: Vaccinia orthopox stage-specific inhibition, primary screen, cell-based, single point (AID 1053133)
# Details: Vaccinia-infected cells, mCherry/Venus stage reporter fluorescence, stronger effect = lower value, concentration not given here; activity change (Venus): measured here: Venus reporter, other viral stage
Structure (SMILES),activity change (Venus),activity change (mCherry)
O=C(C[C@H]1C=C[C@@H](NS(=O)(=O)c2ccc(F)cc2)[C@@H](CO)O1)NC1CCC1,1.04%,-4.64% (inactive)
COc1ccc2c3c(n(C)c2c1)[C@@H](CO)NCC31CCN(CC2CC2)CC1,-18.9%,-27.4% (inactive)
O=C([C@@H]1[C@@H](CO)[C@@H]2Cn3c(ccc(C4=CCCC4)c3=O)[C@H]1N2C(=O)c1ccncc1)N1CCCCC1,16.9%,10.1% (inactive)
C[C@@H]1CCCCO[C@H](CN(C)S(=O)(=O)c2cccs2)[C@H](C)CN([C@@H](C)CO)C(=O)c2cc(NC(=O)Nc3ccc4c(c3)OCO4)ccc2O1,8.44%,9.35% (inactive)
COCC(=O)N1CC2(CN(C(=O)c3cccnc3)C2)c2c([nH]c3cc(OC)ccc23)[C@H]1CO,-0.352%,2.73% (inactive)
Cc1ccccc1S(=O)(=O)N[C@@H]1CC[C@H](CCn2cc(-c3ccc(F)cc3)nn2)O[C@@H]1CO,-24.8%,-28.1% (inactive)
CO[C@@H]1CC[C@@H]2CCOc3c(C#N)cccc3C(=O)N(C)C[C@H](C)C(=O)N(C)C[C@H]1O2,8.81%,14.4% (inactive)
C[C@@H]1CN([C@@H](C)CO)C(=O)c2cc(NC(=O)Cc3ccccc3)ccc2O[C@@H](C)CCCCO[C@H]1CN(C)C(=O)Nc1cccc2ccccc12,18.5%,21.9% (inactive)
CN(C)CCCNC(=O)C[C@H]1CC[C@H]2[C@@H](COC[C@H](O)CN2CC2CCCCC2)O1,5.87%,3.25% (inactive)
C[C@@H]1CCCCO[C@@H](CN(C)Cc2ccc3c(c2)OCO3)[C@H](C)CN([C@@H](C)CO)C(=O)c2cc(NS(C)(=O)=O)ccc2O1,5.91%,-0.705% (inactive)
COc1ccc2c3c(n(C)c2c1)[C@H](CO)N(CC1CCOCC1)CC31CCN(C(C)=O)CC1,11%,17.4% (inactive)
CN(C)CC(=O)Nc1ccc2c(c1)[C@@H]1C[C@H](CC(=O)NCc3ccc(Cl)cc3)O[C@@H](CO)[C@@H]1O2,5.77%,-4.73% (inactive)
COc1ccc2c3c([nH]c2c1)[C@@H](CO)N(C(=O)c1ccc(F)cc1)CC31CCN(C(=O)Nc2ccc(F)cc2)CC1,-2.47%,1.1% (inactive)
C[C@H](CO)N1C[C@H](C)[C@H](CN(C)Cc2cccc(F)c2)Oc2ncc(C#CCN(C)C)cc2C1=O,-6.38%,-10.3% (inactive)
COc1ccc(S(=O)(=O)N[C@@H]2CC[C@@H](CC(=O)NCCc3ccccc3)O[C@@H]2CO)cc1,-2.59%,3.47% (inactive)
O=C(NCC[C@@H]1CC[C@@H](NS(=O)(=O)c2ccc(Cl)cc2)[C@@H](CO)O1)c1ccccc1F,-4.89%,-8.02% (inactive)
COc1ccc(S(=O)(=O)Nc2ccc3c(c2)C(=O)N([C@@H](C)CO)C[C@H](C)[C@@H](CN(C)C(=O)c2ccccc2)OCCCC[C@H](C)O3)cc1,-18.1%,-21.6% (inactive)
CC(C)NC(=O)N1Cc2cc(C(=O)NCC(F)(F)F)nc(-c3cccc(-c4cc5ccccc5o4)c3)c2[C@@H]1CCO,-13.3%,-16.3% (inactive)
C[C@@H]1CN([C@@H](C)CO)C(=O)Cc2cc(NS(=O)(=O)c3cccs3)ccc2O[C@H]1CN(C)S(=O)(=O)c1ccc(F)cc1,4.55%,-5.12% (inactive)

Structure (SMILES),activity change (Venus),activity change (mCherry)
CO[C@@H]1CN(C)C(=O)c2cc(NC(=O)C3CC3)ccc2OC[C@H](C)N(C(=O)CN(C)C)C[C@H]1C,-3.17%,-2.47% (inactive)
O=C(C[C@@H]1CC[C@H](NC(=O)Nc2ccc3c(c2)OCO3)[C@H](CO)O1)NCc1ccccc1,14.1%,19.4% (inactive)
C=CCOC(=O)C1=C[C@@H](c2ccccc2)C[C@@H](OCc2ccc(CO)cc2)O1,-3.63%,2.64% (inactive)
O=C(C1CCCC1)N1CC(=O)N2[C@@H](CO)[C@@H](c3ccc(-c4cccnc4)cc3)[C@@H]2C1,-4.04%,-5.69% (inactive)
Cc1ccccc1-c1cnc2c(c1)C(=O)N([C@H](C)CO)C[C@@H](C)[C@H](CN(C)C(=O)c1cccnc1)O2,-1.16%,-1.67% (inactive)
CN(C)C(=O)c1ccc(-c2ccc(C3[C@H]4CNC[C@@H]3N4C(=O)Nc3cc(F)ccc3F)cc2)cc1 (some centres undefined),3.11%,14.7% (inactive)
O=C(C1CCCCC1)N1CC2(C1)[C@H](c1ccccc1)[C@@H](CO)N2CCC(F)(F)F,-3.18%,-9.06% (inactive)
CC(=O)Nc1ccc2c(c1)C(=O)N(C)[C@H]1CC[C@@H](CC(=O)NCC3CC3)O[C@H]1CO2,11.1%,7.92% (inactive)
CCC(=O)N(C)C[C@@H]1Oc2ncc(/C=C/c3ccccc3)cc2C(=O)N([C@@H](C)CO)C[C@H]1C,1.22%,12.1% (inactive)
O=C(O)C[C@H]1C=C[C@@H](NC(=O)Nc2cc(F)ccc2F)[C@@H](CO)O1,9.94%,8.15% (inactive)
COCC(=O)N(C)C[C@H]1Oc2cc(C#C[C@@H](C)O)ccc2S(=O)(=O)N([C@@H](C)CO)C[C@@H]1C,-7.76%,2.13% (inactive)
CCC(=O)N(C)C[C@@H]1Oc2cc(-c3ccc(C#N)cc3)ccc2S(=O)(=O)N([C@@H](C)CO)C[C@@H]1C,0.0371%,-1.36% (inactive)
COc1ccc2c3c(n(C)c2c1)[C@@H](CO)N(S(C)(=O)=O)CC31CCN(C(=O)C2CCC2)CC1,-12.1%,-2.22% (inactive)
CC(C)C#Cc1cnc2c(c1)C(=O)N([C@H](C)CO)C[C@H](C)[C@@H](CN(C)C(=O)Nc1cc(F)ccc1F)O2,-6.46%,-3.74% (inactive)
COc1ccccc1NC(=O)N1C[C@@H](O)COC[C@H]2O[C@@H](CC(=O)NCc3ccccc3)CC[C@@H]21,-3.27%,-5.93% (inactive)
Cc1cccc(-c2ccc([C@@H]3[C@H]4CN(C(=O)c5ccccc5)CC(=O)N4[C@H]3CO)cc2)c1,-26.3%,-24.1% (inactive)
CCCN1C[C@H](C)[C@@H](OC)CN(C)C(=O)c2ccc(NC(=O)C3CCOCC3)cc2OC[C@@H]1C,5.44%,13.4% (inactive)
C[C@H]1CN([C@@H](C)CO)C(=O)CCCn2nncc2CO[C@@H]1CN(C)C(=O)Nc1ccc(N2CCN(C)CC2)cc1,3.05%,3.06% (inactive)
N#Cc1cccc(-c2ccc([C@H]3[C@@H](CO)N[C@@H]3CNC(=O)C3CCC3)cc2)c1,-1.58%,-4.87% (inactive)

Structure (SMILES),activity change (Venus),activity change (mCherry)
COc1ccc2c3c(n(C)c2c1)[C@H](CO)N(CC1CCCCC1)CC31CCN(Cc2nccs2)CC1,-17.6%,-20.4% (inactive)
C/C=C/c1ccccc1[C@H]1[C@@H](C#N)N(C(=O)Cc2ccccn2)[C@@H]1CO,-12.5%,-21.2% (inactive)
CCNC(=O)[C@H]1[C@H](CO)[C@H]2Cn3c(cccc3=O)[C@@H]1N2Cc1cc(F)ccc1F,15.1%,12.8% (inactive)
O=C(C[C@@H]1CC[C@@H]2[C@H](COC[C@H](O)CN2C(=O)c2ccc3c(c2)OCO3)O1)NC1CCCC1,4.69%,7.59% (inactive)
C[C@@H]1CCCCO[C@H](CN(C)S(=O)(=O)c2ccc(Cl)cc2)[C@H](C)CN([C@@H](C)CO)C(=O)c2cc(NS(=O)(=O)c3cn(C)cn3)ccc2O1,3.71%,0.869% (inactive)
CNC(=O)C[C@@H]1CC[C@@H]2[C@H](COC[C@H](O)CN2Cc2ccc(C(F)(F)F)cc2)O1,3.54%,4.2% (inactive)
Cc1noc(C)c1S(=O)(=O)N(C)C[C@@H]1OCCCC[C@@H](C)Oc2ccc(NC(=O)Nc3ccccc3)cc2C(=O)N([C@H](C)CO)C[C@@H]1C,5.28%,12.8% (inactive)
CC=Cc1ccc2n(c1=O)C[C@@H]1[C@@H](CO)[C@H](C(=O)NCc3cccc(OC)c3)N[C@H]21 (mixture of isomers),12.7%,3.42% (inactive)
C/C=C/c1cnc2c(c1)C(=O)N([C@H](C)CO)C[C@H](C)[C@@H](CN(C)S(=O)(=O)c1ccccc1F)O2,-1.53%,-5.68% (inactive)
COCC(=O)Nc1ccc2c(c1)C(=O)N(C)C[C@H](OC)[C@@H](C)CN(CCc1ccccc1)[C@@H](C)CO2,-0.0268%,-4.99% (inactive)
O=C(C[C@@H]1C[C@@H]2c3cc(NC(=O)Nc4ccccc4F)ccc3O[C@@H]2[C@H](CO)O1)NCCc1ccccc1,7.27%,9.1% (inactive)
CCCC(=O)N1CC2(C1)CN(C(=O)Nc1cccc(F)c1)[C@@H](CO)c1c2c2ccc(OC)cc2n1C,-2.53%,2.16% (inactive)
COCC(=O)Nc1ccc2c(c1)C(=O)N(C)[C@@H]1CC[C@H](CC(=O)NCC3CC3)O[C@@H]1CO2,8.99%,16% (inactive)
COc1ccc2c3c([nH]c2c1)[C@@H](CO)N(C(=O)Cc1ccccc1)CC31CCN(C)CC1,-13.2%,-7.54% (inactive)
C[C@H](CO)N1C[C@H](C)[C@H](CN(C)C(=O)C2CCOCC2)Oc2ncc(-c3ccccc3F)cc2C1=O,6.04%,8.11% (inactive)
CO[C@H]1CN(C)C(=O)c2cc(NC(=O)C3CCC3)ccc2OC[C@H](C)N(CC2CCCCC2)C[C@@H]1C,3.14%,-9.01% (inactive)
COc1ccc2c3c(n(C)c2c1)[C@H](CO)N(C)CC31CCN(C(=O)Nc2cccc(F)c2)CC1,-8.96%,-16.1% (inactive)
CC(C)NC(=O)N1CC(=O)N2[C@@H](CO)[C@H](c3ccc(C#CCN(C)C)cc3)[C@@H]2C1,7.94%,9.18% (inactive)
O=C(C[C@H]1C[C@H]2c3cc(NC(=O)Nc4ccc(C(F)(F)F)cc4)ccc3O[C@H]2[C@@H](CO)O1)NCCc1ccccc1,9.77%,6.8% (inactive)
